Assay outcomes as filed in PubChem.
MK inhibit – S. pneumoniae mevalonate kinase inhibition; purified MK, PK/LDH-coupled NADH absorbance 340 nm; inhibition, % at 10 µM; actives 0.48% (n = 65,000); AID 555;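 active = ranked among the strongest by inhibition in the single 10 µM screen, a fixed top-ranked set picked for dose follow-up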
DPM-DC inhibit – inhibitors of Streptococcus pneumoniae diphosphomevalonate decarboxylase. AID 556. purified DPM-DC, PK/LDH coupled NADH fluorescence. calls only at 10 µM. actives 0.49% (n = 65,000);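 active = the 320 compounds with the highest percent inhibition in the single-dose primary screen, excluding strongly autofluorescent ones, cut at about 32% in these data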;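 also: kinetic rate of NADH fluorescence loss reporting ADP formed by the decarboxylase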
Spn PMK inh – blocks S. pneumoniae phosphomevalonate kinase. actives 0.49% (n = 65,000). purified PMK, PK/LDH-coupled NADH absorbance 340 nm. inhibition, % at 10 µM;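 active = top-ranked compounds by inhibition in the single 10 µM screen, taking a fixed number of the strongest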
Abs 340nm – compound absorbs light at 340 nm | AID 708 | fold change at 10 µM | compound absorbance at 340 nm, fold over control | 65,000 tested, under 10 active;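 active = at 10 µM dose, initial 340 nm absorbance at least 2 fold that of control wells; inactive = change under 2 fold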;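 also: initial absorbance extrapolated from kinetic A340 decline of NADH oxidation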
NADH coupling – inhibitors of enzymes used to reach an NAD/NADH endpoint; IC50, µM (highest dose often 10 µM); actives 0.02% (n = 65,000); coupled PK/LDH NADH assays, four targets; AID 774;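 active = single-dose screening hits from any of four coupled enzyme assays that gave an IC50 when retested across doses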;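 also: the DPM-DC format reads NADH fluorescence rather than 340 nm absorbance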
Autofluor 339 – intrinsic fluorescence of library compounds, ex339/em460 – biochemical, MLSMR library, data from DPM-DC assay, artefact control, profiling panel; compound autofluorescence, ex339/em460 nm, NADH buffer; stronger effect = higher value; 1 = no-compound wells, NADH background; actives 5.5% (n = 65,000); fluorescence fold increase at 10 µM;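 active = at 10 µM, mean starting fluorescence two-fold or more over control wells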;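 also: signal is the first read of a kinetic run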
A number is an active result; - = inactive; . = no result given; + = active, no number; [ ] = dose if it differs, or a comment. Rows were chosen to be rich in hits. Some 6.3% of all compounds tested hit in one or more screens of this group.

SMILES	MK inhibit	DPM-DC inhibit	Spn PMK inh	Abs 340nm	NADH coupling	Autofluor 339
O=c1c2ccccc2[se]n1-c1ccccc1	72	+	100	-	56µM	-
CC(=O)OC1C2CCCC1C(N1CCCC1)CC2 (centres undefined)	-	-	-	-	-	-
Nc1c(C(=O)NC2CCCC2)c2nc3ccccc3nc2n1CC1CCCO1 (centres undefined)	-	.	-	-	-	3.7
O=C(Nc1cccnc1)c1c(O)c2c(n(Cc3ccccc3)c1=O)CCCC2	-	-	-	-	-	-
Cc1nn(Cc2ccccc2)c(C)c1C(=O)OCC(=O)Nc1ccccc1SCC#N	-	-	-	-	-	-
CCOC(=O)c1c(C)n(Cc2ccco2)c2ccc(OC)cc12	-	-	-	-	-	-
Nc1c(C(=O)OCC2CCCO2)c2nc3ccccc3nc2n1Cc1cccs1 (centres undefined)	-	.	-	-	-	2.1
CCn1nc(-c2ccccc2)nc2c(=O)n(C)c(=O)nc1-2	-	+	-	-	33µM	-
C=CCC1(CN2CCCCCC2=O)C(=O)NC(=O)NC1=O	.	-	-	-	-	-
CCOC(=O)c1c(N)n(CCCOC(=O)c2ccco2)c2nc3ccccc3nc12	-	.	-	-	-	4
CCOC(=O)c1c(-c2ccc(OC)cc2)oc2ccc(OC(=O)N(C)C)cc12	-	.	-	-	-	3.8
COc1cccc(-n2c(C)nc3ccccc3c2=O)c1	-	-	-	-	-	-
CC(=O)c1c(C)n(CC2CCCO2)c2ccc(O)cc12 (centres undefined)	-	-	-	-	-	-
CCCSP1(=S)NCCCO1 (centres undefined)	-	-	-	-	-	-
O=S1(=O)CC2(N3CCOCC3)CCCCCCC21 (centres undefined)	-	-	-	-	-	-
CN1C[C@H](CNC(=O)OCc2ccccc2)C[C@@H]2c3cccc4c3c(cn4C)C[C@H]21	-	-	-	-	-	-
CCCN(CC#CCO)CCC	-	-	-	-	-	-
OC1(c2ccccc2F)CC2CCC(C1)N2CCN1CCOCC1 (centres undefined)	-	-	-	-	-	-
Cc1nn(CCC#N)c2c1P(=S)(N1CCCC1)OC(c1ccc(F)cc1)=N2 (centres undefined)	-	-	-	-	-	-
CC(=Nc1ccc2c(c1)CCC2)c1c(O)n(C)c(=O)n(C)c1=O	-	-	-	-	-	-
CCCOC(=O)COc1cc(C)cc2oc(=O)c3c(c12)CCC3	-	.	-	-	-	2.2
CC(=NCCN1CCCCC1)c1c(O)[nH]c(=O)[nH]c1=O	-	-	-	-	-	-
COc1ccc(Cn2c(N)c(C(=O)NCc3ccco3)c3nc4ccccc4nc32)cc1OC	-	.	-	-	-	3.7
CCOC(=O)C(O)(c1cn(C)c2ccccc12)C(F)(F)F (centres undefined)	-	-	-	-	-	-
COCCOC(=O)c1c(N)n(Cc2ccco2)c2nc3ccccc3nc12	-	.	-	-	-	2.3
SMILES	MK inhibit	DPM-DC inhibit	Spn PMK inh	Abs 340nm	NADH coupling	Autofluor 339
O=C(CN1CCOCC1)c1ccc2cc[nH]c2c1	-	.	-	-	-	2.1
CC[C@@H](CO)NC(=O)[C@@H]1C=C2c3cccc4c3c(cn4C)C[C@H]2N(C)C1	-	.	-	-	-	2.5
O=C(Cn1ncc2c3ccccc3n(Cc3ccc(F)cc3)c2c1=O)N1CCC2(CC1)OCCO2	-	-	-	-	-	-
COCCCNC(=O)c1c(NC(=O)c2ccco2)n(Cc2ccccc2)c2nc3ccccc3nc12	-	.	-	-	-	3.8
Cc1ccc(S(=O)(=O)N(C)CCCC(=O)N2CCN(c3ccccn3)CC2)cc1	-	-	-	-	-	-
Cc1cc(OCC(=O)O)c2c3c(c(=O)oc2c1)CCCC3	-	.	-	-	-	2.5
COc1ccc(C2=NCC(=O)N(CC(=O)NCc3ccco3)c3sc4c(c32)CCCC4)cc1OC	-	-	-	-	-	-
COCCOC(=O)c1c(N)n(Cc2ccc(OC)cc2)c2nc3ccccc3nc12	-	.	-	-	-	3.9
Cc1nn(Cc2ccccc2Cl)c(Cl)c1C(=O)OCC(=O)NCc1ccco1	-	-	-	-	-	-
CN1CC=C2C(C#N)=C(N)C(C#N)(C#N)C(c3ccncc3)C2C1 (centres undefined)	-	-	-	-	-	2
Cc1cc(OCC(=O)Nc2c(C)n(C)n(-c3ccccc3)c2=O)c2c3c(c(=O)oc2c1)CCC3	-	-	-	-	-	2.1
CCN(CC)CCCN=C(C)c1c(O)n(-c2ccc(C)cc2)c(=O)[nH]c1=O	-	-	-	-	-	-
C=CCOC(=O)C1=C(C)OC(N)=C(C#N)C12C(=O)N(CN1CCOCC1)c1ccccc12 (centres undefined)	-	-	-	-	-	-
COCCCn1c(N)c(C(=O)OCCOC)c2nc3ccccc3nc21	-	.	-	-	-	3.8
COc1ccc(-c2cc(C(F)(F)F)n3nc(C(=O)N4CCC5(CC4)OCCO5)cc3n2)cc1OC	-	+	-	-	-	-
CCCNC(=O)c1c(N)n(Cc2ccc3c(c2)OCO3)c2nc3ccccc3nc12	-	.	-	-	-	2.1
O=C(Nc1ccncc1)c1c(O)c2ccccc2n(Cc2ccccc2)c1=O	-	-	-	-	-	-
CCOC(=O)c1c(C)n(CCOC)c2ccc(O)cc12	-	-	-	-	-	-
CCCCNC(=O)c1c(N)n(CCCOC)c2nc3ccccc3nc12	-	.	-	-	-	2.4
CCOC(=O)c1cc2c(cn1)[nH]c1ccccc12	-	+[fluoresces]	-	-	-	2.2
Oc1ccc(Br)cc1CN1CCN(c2ccccc2)CC1	-	-	-	-	-	-
CCOC(=O)c1c(N)n(Cc2ccc(OC)cc2)c2nc3ccccc3nc12	-	.	-	-	-	3.9
COC(=O)c1c(N)n(Cc2ccc(OC)cc2)c2nc3ccccc3nc12	-	.	-	-	-	3.7
CC(C)(C)n1c(O)c(C=Nc2ccc3c(c2)CCC3)c(=O)[nH]c1=O	-	-	-	-	-	2.1
CC(C)OCCCNC(=O)c1c(N)n(Cc2cccs2)c2nc3ccccc3nc12	-	.	-	-	-	3
SMILES	MK inhibit	DPM-DC inhibit	Spn PMK inh	Abs 340nm	NADH coupling	Autofluor 339
CC(c1ccc(F)cc1)n1cc(C(=O)NCc2ccc3c(c2)OCO3)nn1 (centres undefined)	-	-	-	-	-	-
Nc1c(C(=O)NCc2ccco2)c2nc3ccccc3nc2n1CCN1CCCCC1	-	.	-	-	-	2.3
Cc1c(C(=O)N2CCC3(CC2)OCCO3)sc2ncnc(N3CCN(c4ccccn4)CC3)c12	-	-	-	-	-	-
CC(C)OC(=O)c1c(N)n(Cc2ccco2)c2nc3ccccc3nc12	-	.	-	-	-	2.3
Cc1ccc(Cl)cc1N1CCN(CCN)CC1	-	-	-	-	-	-
COc1cc(C)c(CN2CCN(c3ccccc3)CC2)cc1C	49	-	-	-	-	-
